Compound activity: PubChem BioAssay, several laboratories
Most compounds without a hit are left out; they make up all but 1.9% or so of the library.
RecA intein inh – inhibitors of M. tuberculosis RecA intein splicing | hit rate 0.75% among 290,000 | AID 2221 | P9WHJ3 | inhibition, % (test concentration not listed) | cell-free RecA intein splicing, fluorescence; in the data active means inhibition above about 30%;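 further: 0% = vehicle wells and 100% = reference inhibitor control wells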
SSB-PriA inh – inhibitors of Klebsiella pneumoniae PriA binding to SSB C-terminal tail; inhibition, % at 33 µM; hit rate 0.6% among 430,000; AlphaScreen SSBct-PriA binding, biotinylated peptide; AID 1272365; in the data active means inhibition mostly above about 37%, no sharp cut-off; inactive means mostly below about 20%;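 further: plate controls were negative control peptide for no effect and reference peptide for full effect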
PfHsp40 yeast – rescue of PfHsp40-mediated yeast toxicity. S. cerevisiae expressing PfHsp40, growth rescue, ATP luminescence. hit rate 0.68% among 340,000. growth rescue, % at 12.5 µM; in the data active means growth rescue above about 28%, passing the limit was not always enough;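 further: yeast W303a lacking pdr1 and pdr3 grown in galactose medium; growth measured after three days at 30 °C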
PrPC TRFRET – cell surface PrPC inhibition, primary TR-FRET screen; TR-FRET read-out; AID 720596; hit rate 0.43% among 370,000; inhibition, % at 13.8 µM; in the data active means inhibition above about 24%; further: 0% = median of the test wells and 100% = reference compound wells
BJeLR lethal – kills HRASV12-expressing BJeLR cells | BJeLR (HRASV12) viability, CellTiter-Glo ATP luminescence, 48 h | inhibition, % (concentration not given with the values) | hit rate 0.17% among 300,000 | AID 1554; in the data active means inhibition above about 50%
PrP UTR inh – inhibition of PrP 5' UTR reporter expression; cell-based PrP 5' UTR mRNA reporter, plate reader; inhibition, % (no concentration beside the values); hit rate 0.35% among 340,000; AID 488862; in the data active means inhibition above about 52%; further: 0 = median of the neutral control wells
Numbers without * were called inactive.

Screening CC(C)C(=O)N1CCN(c2ccc(NC(=O)c3ccc([N+](=O)[O-])o3)cc2)CC1 returned RecA intein inh -11, SSB-PriA inh -2, PfHsp40 yeast -1, PrPC TRFRET -1, BJeLR lethal -1 and PrP UTR inh -25.
For c1ccc(-c2noc(-c3ccncc3)n2)nc1 the results were RecA intein inh 0, SSB-PriA inh -7, PfHsp40 yeast -1, PrPC TRFRET -6, BJeLR lethal 24 and PrP UTR inh -52.
For Cc1ccc(C(=O)N2CCCC(C(=O)c3ccc(Cl)cc3C)C2)cn1 (stereo not drawn) the results were RecA intein inh 1, SSB-PriA inh -10, PfHsp40 yeast 1, PrPC TRFRET 5, BJeLR lethal -1 and PrP UTR inh -20.
For CCOC(=O)c1c(-c2ccccc2)csc1NC(=O)C(Sc1ccccc1)c1ccccc1 (stereo not drawn) the results were SSB-PriA inh -7.
Screening COc1ccc(OC)c2sc(N3CCN(C(=O)c4ccc5c(c4)CCCC5)CC3)nc12 returned SSB-PriA inh 29*.
Cc1nc(Nc2cccnc2)sc1C(=O)O was read as SSB-PriA inh -6.
`Cc1ccc(/C=N/Nc2cn[nH]c(=O)n2)o1` gave RecA intein inh -3, PfHsp40 yeast -2, PrPC TRFRET -3, BJeLR lethal 10 and PrP UTR inh -30.
Screening O=[N+]([O-])c1ccc(Sc2cccc3cccnc23)c([N+](=O)[O-])c1 returned RecA intein inh -5, SSB-PriA inh 87*, PfHsp40 yeast 1, PrPC TRFRET 17 and PrP UTR inh -7.
C=CCNC(=O)N1CCN(Cc2nc3ccccc3[nH]2)CC1 was read as SSB-PriA inh -1.
Screening CC1CC(=NNC(=S)NC(C)C)CC(C)(C)C1 (stereo not drawn) returned SSB-PriA inh 2.
Cc1cnc2n(c1=O)[C@@H](CC(=O)Nc1ccccc1C(N)=O)CS2 was read as SSB-PriA inh -18.
Screening CC(NC(=O)c1cccs1)C(=O)Nc1nc(-c2ccccn2)cs1 (stereo not drawn) returned SSB-PriA inh 103*.
CCOc1ccccc1NC(=S)NC(=O)c1ccco1 was read as RecA intein inh -3, SSB-PriA inh -1, PfHsp40 yeast 75*, PrPC TRFRET -3, BJeLR lethal -10 and PrP UTR inh -28.
For Cc1ccccc1NC(C)C(=O)N/N=C/c1ccccc1OCc1cccc(Br)c1 (stereo not drawn) the results were RecA intein inh 8, PfHsp40 yeast 35*, PrPC TRFRET 9, BJeLR lethal -5 and PrP UTR inh -11.
`O=C1c2ccccc2C2=Nc3ccccc3SC(c3cccc(F)c3)C12` (stereo not drawn) gave RecA intein inh 1, SSB-PriA inh 27, PfHsp40 yeast 281*, PrPC TRFRET 6, BJeLR lethal -13 and PrP UTR inh -15.
O=C(c1ccc(Cl)s1)N(CCCn1ccnc1)c1nc2c(F)cccc2s1 was read as SSB-PriA inh 38*.
`COc1ccccc1C(=O)NNC(=S)NC(=O)c1ccco1` gave RecA intein inh 9, SSB-PriA inh -15, PfHsp40 yeast 71*, PrPC TRFRET 9, BJeLR lethal 20 and PrP UTR inh -18.
CC(C)c1nnc(SCc2ccccn2)c2c1cnn2-c1ccc(F)cc1 was read as SSB-PriA inh -9.
`CCc1cccc(NC(=O)CSc2nc3c(sc(=S)n3-c3ccc(C)cc3)c(=O)n2C)c1` gave SSB-PriA inh -5.
Screening CCCc1nc(SCC(=O)N2CCC(Cc3ccccc3)CC2)c2c(=O)n(C)c(=O)n(C)c2n1 returned RecA intein inh 9, SSB-PriA inh -6, PfHsp40 yeast 184*, PrPC TRFRET -4, BJeLR lethal -28 and PrP UTR inh -14.
Screening Cc1ccc(Nc2c(-c3ccc(N4CCOCC4)cc3)nc3ncccn23)cc1 returned RecA intein inh -7, SSB-PriA inh 97*, PfHsp40 yeast -2, PrPC TRFRET 7, BJeLR lethal -16 and PrP UTR inh -4.
Screening CCOc1cc(NC(=O)c2snnc2C)ncn1 returned SSB-PriA inh -11.
